These results are taken from PubChem BioAssay AID2685 (National Center for Advancing Translational Sciences (NCATS), 2010).

Screen size: about 320,000 compounds; about 2,100 (0.66%) were called active. Inconclusive results (about 53%) are left out. Calls come from the whole dose curve; as a rule, active = well fitted inhibition curve with a large enough effect in the signal ratio, with a control signal flat (not every such curve was filed as active); inconclusive = small, poorly fitted or top-dose-only effect, or effect the other way, or a change in a side signal; inactive = flat fitted curve, though single readings scatter; the % refers to the signal ratio. Shown is part of a subset that was picked to be rich in actives.
Potency is the fitted concentration of half-maximal effect.

This assay can be described thus: qHTS Assay for Lipid Storage Modulators in Drosophila S3 Cells.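 For cell number change: cells counted by Cell Tracker Red CMTPX staining in the red channel.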 For lipid storage change, negative = inhibition: % is set by controls: 0 for no effect and ±100 for the full control effect. The conditions noted are these: BODIPY lipid droplet fluorescence, 18-24 h, cells fed with added oleic acid; cell number change: measured here: cell count max response; series mostly up to 46.1 µM; lipid storage change, negative = inhibition: at the top concentration. The gist of the method:
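Laser-scanning cytometry quantifies lipid droplet accumulation (500–530 nm total intensity; droplet/cell object ratio) in oleic acid-fed (400 uM added) Drosophila S3 cells treated with a concentration series. 20 uM Triacsin C defined 100% inhibition.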
Background: In qHTS, concentration-response curves come from the screen itself.
As for `C/C(CC(=O)Nc1ccc2c(c1)OCCO2)=N\NC(=O)c1ccccc1F`, the molecule was classed as inactive and the cell number change was 8.06%.

For the molecule `CCC(O)C1CCN(C(=O)c2cc(COc3ccc4ncccc4c3)on2)CC1` (stereo unspecified), the “lipid storage change, negative = inhibition” value was 8.73% (inactive).

Consider `COc1cccc(/C=C/C(=O)OCC(=O)Nc2cc(C(F)(F)F)ccc2Cl)c1`, for which the “lipid storage change, negative = inhibition” value is 12.8% (inactive) and the cell number change was found to be 1.22%.

In the case of `Brc1cccc(-c2nnc(-c3ccccc3)o2)c1`, the “lipid storage change, negative = inhibition” value is 2.23% (inactive) and the cell number change worked out at 1.68%.

Turning to `CCOC(=O)c1cc(NC(=O)CN2CCCC2)cc(C(=O)OCC)c1`, the Potency was 2.31 µM (active) and the cell number change stood at -1.35%.

As to `CCC(C(=O)NC1CCCCC1)n1c(SCc2cccc(C)c2)nc2ccncc21` (stereo unspecified), the outcome was inactive and the cell number change is -1.51%.

For `CC(=O)N1CCN(CCN=CC2=C(O)CC(c3cccs3)CC2=O)CC1` (stereo unspecified), the Potency is 20.6 µM (active) and the cell number change is -26.6%.

As to `Cc1ccc(S(=O)(=O)N(C)/N=C/c2ccc(N(C)C)cc2)cc1`, the “lipid storage change, negative = inhibition” value was 7.16% (inactive) and the cell number change was 12.7%.

With `Cc1ccc(C)c(CN2CCC(CNC(=O)Nc3cccc(Cl)c3C)CC2)c1`, the Potency is 25.9 µM (active) and the cell number change is -2.78%.

Consider `CCCCN1C(=O)C2NN=C(C(=O)OC)C2C1=O` (stereo unspecified), for which the “lipid storage change, negative = inhibition” value was -2.98% (inactive) and the cell number change is 1.06%.

Regarding `Cc1cc(NS(=O)(=O)c2ccc(NC(=O)COc3ccc(Br)cc3)cc2)nc(C)n1`, the Potency was 18.4 µM (active).

On to `Nc1nonc1C(=O)N/N=C/c1ccc(Br)o1`, for which the “lipid storage change, negative = inhibition” value is -2.4% (inactive) and the cell number change came out at 5.25%.

With `Cc1ccc(Nc2cc(C)nc(-c3ccccc3)n2)cc1`, the molecule was called inactive.

Take `Cc1ccc(S(=O)(=O)N2CCN(CC(=O)Nc3ccccc3C(=O)NC3CC3)CC2)cc1`: the result was inactive and the cell number change is -13.8%.

Regarding `Cc1ccc(Cn2ncc(Cl)c(Cl)c2=O)cc1`, the “lipid storage change, negative = inhibition” value was -3.59% (inactive) and the cell number change came out at 1.44%.

For `COC(=O)COc1ccc(S(=O)(=O)Nc2ccc(C(N)=O)cc2)cc1`, the “lipid storage change, negative = inhibition” value was -14.2% (inactive) and the cell number change was determined as 10.2%.

In the case of `O=C(CCCc1ccccc1)c1ccc2c(c1)OCCO2`, the “lipid storage change, negative = inhibition” value was 5.96% (inactive) and the cell number change was -0.322%.

On to `CC(=O)Nc1cccc(C(=O)/C=C/c2ccc(/C=C/C(=O)c3cccc(NC(C)=O)c3)cc2)c1`, for which the Potency is 8.2 µM (active) and the cell number change is -12.7%.

For `Cc1ccc2cc(CN(Cc3ccco3)C(=S)NCC3CCCO3)c(=O)[nH]c2c1` (stereo unspecified), the “lipid storage change, negative = inhibition” value is 7.64% (inactive) and the cell number change was 3.25%.

In the case of `CSCCC(NS(=O)(=O)c1ccccc1F)C(=O)NNC(=O)c1csc(N2CCOCC2)n1` (stereo unspecified), the cell number change was -7.74% and the lipid storage change, negative = inhibition is 27.4% [at 0.0737 µM] (inactive).

As to `CN(C)CC(C)(C)CNS(=O)(=O)c1ccc(Cl)c(Cl)c1`, the Potency is 23.1 µM (active) and the cell number change was -9.4%.

With `O=C1/C(=C\c2cccnc2)CCc2ccccc21`, the “lipid storage change, negative = inhibition” value is 5.43% (inactive) and the cell number change is -16.3%.

As for `O=C(Nc1ccc(-n2cc(Cl)cn2)cc1)c1ccncc1`, the “lipid storage change, negative = inhibition” value is -2.29% (inactive) and the cell number change stood at 13%.

Turning to `COc1ccc(Cc2nc3ccc(C(=O)NCc4cc(C)no4)cc3o2)cc1OC`, the molecule was called inactive and the cell number change was -13.7%.

On to `COc1ccc(NC(=O)Nc2nnc(-c3ccco3)s2)cc1`, for which the “lipid storage change, negative = inhibition” value was -13.5% (inactive) and the cell number change amounted to 3.5%.

With `Cn1ccs/c1=N\S(=O)(=O)c1ccc(Br)cc1`, the call was inactive.

Turning to `Cc1ccccc1NS(=O)(=O)c1ccc(C(=O)N2CCCCCC2)cc1`, the “lipid storage change, negative = inhibition” value is 24.1% (inactive) and the cell number change amounted to 4.54%.

Turning to `O=C(O)c1cc2nc3c(c(C(F)(F)F)n2n1)CCCC3`, the “lipid storage change, negative = inhibition” value is -22.7% (inactive) and the cell number change amounted to -17.1%.

As for `CCOC(=O)C1CCN(CC(O)COCc2ccccc2)CC1` (stereo unspecified), the “lipid storage change, negative = inhibition” value is 10.2% (inactive) and the cell number change came to 4.71%.

Turning to `CCC(=O)Nc1ccc(NC(=O)CSc2nnc(-c3ccco3)n2C)cc1`, the “lipid storage change, negative = inhibition” value is -25.5% (inactive) and the cell number change is 8.55%.

In the case of `CCCCC1CCC(C(=O)N(C)CC(=O)Nc2cccc(OC)c2)CC1` (stereo unspecified), the “lipid storage change, negative = inhibition” value is 1.23% (inactive) and the cell number change is -0.846%.

Consider `Cc1ccccc1S(=O)(=O)Cc1ccc(C(=O)NCCCN2CCCC2)o1`, for which the “lipid storage change, negative = inhibition” value was 1.07% (inactive) and the cell number change amounted to 13.9%.

`CCN1CCc2c(sc(NC(=O)c3ccc4ccccc4c3)c2C(N)=O)C1`: the cell number change was -8.56% and the lipid storage change, negative = inhibition was -25.3% [at 0.369 µM] (inactive).

Take `COc1cc(C(=O)NCc2nnc(SCC(=O)Nc3cccc(C(F)(F)F)c3)o2)cc(OC)c1OC`: the Potency is 9.2 µM (active) and the cell number change was determined as -27.5%.

Turning to `COc1ccc([C@@H]2[C@@H]3C(=O)N(C(C)(C)C)C(=O)[C@@H]3[C@]3(Cc4ccc(Cl)cc4)C(=O)N(c4ccc(OC)cc4)C(=O)N23)cc1`, the outcome was inactive and the cell number change was 16%.

Consider `COCCCNC(=O)c1cc(OC)c(OC)c(OC)c1`, for which the Potency is 16.4 µM (active) and the cell number change was -1.92%.

Consider `COc1ccc(NC(=O)C#Cc2ccccc2)cc1`, for which the Potency is 0.92 µM (active) and the cell number change is -23.3%.

`CC1CCCCN1Cc1c(O)ccc2c(=O)c(-c3ccc(Cl)cc3Cl)coc12` (stereo unspecified): the “lipid storage change, negative = inhibition” value is 0.45% (inactive) and the cell number change is -3.44%.

On to `CC(=O)Nc1cc2cc(NS(=O)(=O)c3ccc(Cl)cc3)ccc2oc1=O`, for which the “lipid storage change, negative = inhibition” value is -0.0147% (inactive) and the cell number change worked out at 9.39%.

On to `CCCOc1ccc(/C=N/Nc2ccc(C(=O)O)cc2)c(OCCC)c1`, for which the “lipid storage change, negative = inhibition” value is 15.7% (inactive) and the cell number change was determined as 9.43%.

For `Cc1ccc(/C=C2\SC(=S)N(CCCC(=O)NNC(=O)c3ccccc3O)C2=O)cc1`, the molecule was classed as inactive and the cell number change worked out at 17.7%.

With `Cc1ccc(S(=O)(=O)Cc2cc(F)c([N+](=O)[O-])cc2[N+](=O)[O-])cc1`, the Potency is 0.411 µM (active) and the cell number change is 20.1%.

Take `COC(=O)[C@H](CC(C)C)NC(=O)N1CCCCC1C` (stereo partly specified): the “lipid storage change, negative = inhibition” value was -12.3% (inactive) and the cell number change came out at -11.4%.

Consider `CCc1nnc(SCC(=O)Nc2nccs2)n1CC`, for which the “lipid storage change, negative = inhibition” value is 2.94% (inactive) and the cell number change is 1.52%.

With `COc1ccc(-c2cc(CNC(C)=O)on2)cc1`, the “lipid storage change, negative = inhibition” value is 10.5% (inactive) and the cell number change was 0.804%.
